Source: PubChem BioAssay (NCI)
Compounds without any hit were thinned out: in the full panel of roughly 83,000, 20% have a hit.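 Plates (96-well) were seeded with cells, treated with compound at one concentration, and incubated for 48 hours before percent growth was determined.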 Calls of active or inactive are those of the source. Rule for the calls: active = growth percent below 10; inactive = the rest.

system: MDA-MB-468 breast; test: NCI-60 one-dose screen, 48 h (100 = growth as untreated, 0 = no growth, -100 = all killed); details: 10 µM unless noted

With `CCCCn1c(-c2ccc(C(=O)O/N=C(\N)c3ccc(OC)cc3)cc2)nc(-c2ccccc2)c1-c1ccccc1` as the compound, how does the growth read?
The growth was -14.4% (active).

For `CCOC(=O)c1cccc(NC2=C(Cl)C(=O)C(C)=C(C)C2=O)c1`, which growth is on record?
Its growth is -20.6% (active).

Which growth does the source give for `O=C1/C(=C/c2ccccc2)CCC/C1=C\c1ccccc1` here?
Its growth is 63.2% (inactive).

`CC(C)(C)c1nc2c(s1)c1nc(N)ncc1c1ccc(NS(=O)(=O)c3c(F)cccc3F)c(F)c12` was tested. Which growth did it give?
Its growth is 60.2% (inactive).

For `COC(=O)c1c(C)nc(C)c2c1C(=O)C(Br)=C(NCc1ccccc1)C2=O`, which growth is on record?
Its growth is -21.3% (active).

For `O=c1cc(-c2ccccc2)[nH]c2c1CCCC2`, which growth is on record?
The growth was 39.9% (inactive).

With `CCOC(=O)C(CCCCC(NC(C)=O)(C(=O)OCC)C(=O)OCC)(NC(C)=O)C(=O)OCC` as the compound, how does the growth read?
The growth was 107% (inactive).
